In PubChem BioAssay (NCI) one finds growth inhibition data, which are given here for 40 compounds.

Structures are written as SMILES. The panel holds about 79,000 compounds, 15% with a hit somewhere; the sample as a whole holds those more often. Values without a mark were called inactive. Calls of active or inactive are those of the source. No stated cut-off is given here; in the data, active means growth inhibition above about 70%; inactive means the rest.

A short description of one assay: NCI Yeast Anticancer Drug Screen. Data for the bub3 strain (AID 167). Conditions: S. cerevisiae bub3 mutant strain, at 5.0 µM (retest, dose inferred, filed as 0.5), stronger effect = higher value. The procedure, abridged: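 Whole-cell yeast assay. The mutant strain was incubated with compounds, and growth inhibition was determined by comparison with vehicle-treated cells.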
`CCCCCCCCCCS(=O)(=O)Nc1ccc(C(=O)NN)cc1`: the growth inhibition is 48%.
The same measure, in the same setting: next, `ON(C(=Nc1ccc(Cl)cc1)c1ccccc1)c1ccccc1`: 7%.
Same read-out and setting: under `Cc1ccc(-c2c(N)[n+]([O-])c3ccccc3[n+]2[O-])cc1` stands 54%; under `NC(=O)C12OC3CC(CC(C3)O1)O2`, 2%.
On the same count and under the same terms, next, `C=C(C)[P+](C)(c1ccccc1)c1ccccc1`: -18%; `CCC(C)SC1SCC2C(=O)N(C)C3(CC3C)C(=O)OCC(NC(=O)c3nc4ccccc4cc3O)C(=O)NC(C)C(=O)N(C)C1C(=O)N(C)C1(CC1C)C(=O)OCC(NC(=O)c1nc3ccccc3cc1O)C(=O)NC(C)C(=O)N2C` (stereo not given): 75% (active); `COc1ccc2ccc(=O)oc2c1CC=C(C)C`: 14%.
As to `O=c1ccn(C2OC(COC(c3ccccc3)(c3ccccc3)c3ccccc3)C(O)C2O)c(=O)[nH]1` (stereo not given), the growth inhibition was 38%.
For the compound `O=C1C(=O)C(Cc2ccccc2)(c2ccccc2)C(=O)N1c1ccccc1` (stereo not given), the growth inhibition was -1%.
On the same count and under the same terms, under `CCC(O)C(O)(c1ccccc1)c1nc2ccccc2s1` (stereo not given) stands -7%; under `c1ccc(-n2ncc3ccc4cccn4c32)cc1`, 17%; under `O=C(c1ccc([N+](=O)[O-])cc1)C(Br)C(Br)c1ccnc2ccccc12` (stereo not given), 3%.
The same measure, in the same setting: next, `[Cl][Sn]1([Cl])[CH2]CC[CH2][Sn]([Cl])([Cl])[CH2]CC[CH2][Sn]([Cl])([Cl])[CH2]CC[CH2][Sn]([Cl])([Cl])[CH2]CC[CH2]1`: -9%; `Nc1ccc(O)c(=O)cc1`: -8%; `CC(C)c1cc(C(=O)[O-])c(O)c(C(C)C)c1.CC(C)c1cc(C(=O)[O-])c(O)c(C(C)C)c1.CC(C)c1cc(C(=O)[O-])c(O)c(C(C)C)c1.CC(C)c1cc(C(=O)[O-])c(O)c(C(C)C)c1.CC(C)c1cc(C(=O)[O-])c(O)c(C(C)C)c1.CC(C)c1cc(C(=O)[O-])c(O)c(C(C)C)c1.[Cu+2].[Mn+2].[Mn+2]`: 37%.
On to `CC1=C(C(=O)Nc2cccc(C(F)(F)F)c2)C(c2ccccc2F)C(C(=O)Nc2cccc(C(F)(F)F)c2)=C(C)N1`, for which the growth inhibition is 37%.
Same read-out and setting: next, `O=C(c1ccccc1)C(C(=O)c1ccccc1)c1ccc2ccccc2n1`: 1%; `NC(=S)N1N=C2c3ccccc3CC[C@H]2[C@@H]1c1cccs1`: -11%.
The same measure, in the same setting: under `O=CC(O)CN1CCCC1` (stereo not given) stands -4%; under `CCCCCN(CCCCC)CC(C)(C)C(O)c1ccc(OC)c2ccccc12` (stereo not given), 0%; under `CSC(=S)n1nc(-c2cccs2)c(N=Nc2ccccc2)c1C(F)(F)F`, 2%.
Consider `CC(O)C1CCCC[N+]1(C)C` (stereo not given), for which the growth inhibition was -11%.
Still for that read-out and setting: under `CCCCCCCCCCCC(=O)N(CCOC(=O)c1ccco1)CCOC(=O)c1ccco1` stands 34%; under `CCOC(=O)NC(=S)Nc1ccsc1`, -3%.
Still for that read-out and setting: under `O=C(O)c1ccc(C(O)(c2ccccc2)c2ccccc2)cc1` stands -3%; under `N#CSCCSCc1ccc(Cl)cc1`, -6%.
Still for that read-out and setting: under `CN(/N=C\c1ccc(Cl)cc1)C(c1ccc(Cl)cc1)N(C)/N=C/c1ccc(Cl)cc1` (stereo not given) stands -2%; under `CC(C)(C)[Si](C)(C)OCC1OC(n2cc(I)c(N)nc2=O)C(O[Si](C)(C)C(C)(C)C)C1O[Si](C)(C)C(C)(C)C` (stereo not given), 9%; under `O=C1C(=O)c2cc(Br)cc([N+](=O)[O-])c2-c2ccc(Br)cc21`, 38%.
`C(=NCCc1ccccc1)c1ccccc1B1OB(c2ccccc2C=NCCc2ccccc2)OB(c2ccccc2C=NCCc2ccccc2)O1`: the growth inhibition is 79% (active).
Still for that read-out and setting: next, `O=[N+]([O-])c1ccc(-c2ccccc2Cl)c([N+](=O)[O-])c1`: -6%; `CC12CCC(=O)C=C1CCC1C2CCC2(C)C(c3cnc[nH]3)CCC12` (stereo not given): 53%.
Still for that read-out and setting: under `COc1cccc(C2CC(C)(O)Oc3cc4c(cc32)OCO4)c1` (stereo not given) stands 2%.
The same measure, in the same setting: under `N/C(=N\N=C\c1cc(I)cc(I)c1O)NO` stands -2%; under `Cc1ccc2nn(-c3ccc(O)cc3)nc2c1`, 28%; under `COC(=O)C1=C(NC(=O)Nc2ccc(Cl)cc2)OC(C)(C)C1c1ccc(Cl)cc1` (stereo not given), 89% (active).
`CCCC/C=C\CCCCCCCCCC1=C(O)C(=O)C=C(OC)C1=O`: the growth inhibition was 77% (active).
`Cc1nn(C(=O)c2ccccc2O)c2c1C(c1ccco1)SC(N)=N2` (stereo not given): the growth inhibition was 7%.
As to `CC1=C(CO)C(=O)O[C@@H]([C@@H](C)[C@H]2CC[C@H]3[C@@H]4C[C@@H](O)C5=CC=CC(=O)[C@]5(C)[C@H]4CC[C@]23C)C1`, the growth inhibition is 0%.
Still for that read-out and setting: next, `O=C(CNC(=O)Nc1ccc(NC(=O)NCC(=O)Nc2ccc(C3=NCCN3)cc2)cc1)Nc1ccc(C2=NCCN2)cc1`: 0%.

Staying with this assay, now noted: S. cerevisiae bub3 mutant strain, at 50.0 µM (retest, dose inferred, filed as 5.0), stronger effect = higher value.
Regarding `CCCCCCCCCCS(=O)(=O)Nc1ccc(C(=O)NN)cc1`, the growth inhibition was 82% (active).
On the same count and under the same terms, next, `ON(C(=Nc1ccc(Cl)cc1)c1ccccc1)c1ccccc1`: 98% (active).
On the same count and under the same terms, under `Cc1ccc(-c2c(N)[n+]([O-])c3ccccc3[n+]2[O-])cc1` stands 99% (active); under `NC(=O)C12OC3CC(CC(C3)O1)O2`, 5%.
On the same count and under the same terms, next, `C=C(C)[P+](C)(c1ccccc1)c1ccccc1`: 6%; `CCC(C)SC1SCC2C(=O)N(C)C3(CC3C)C(=O)OCC(NC(=O)c3nc4ccccc4cc3O)C(=O)NC(C)C(=O)N(C)C1C(=O)N(C)C1(CC1C)C(=O)OCC(NC(=O)c1nc3ccccc3cc1O)C(=O)NC(C)C(=O)N2C` (stereo not given): 93% (active); `COc1ccc2ccc(=O)oc2c1CC=C(C)C`: 98% (active).
With `O=c1ccn(C2OC(COC(c3ccccc3)(c3ccccc3)c3ccccc3)C(O)C2O)c(=O)[nH]1` (stereo not given), the growth inhibition is 98% (active).
On the same count and under the same terms, under `O=C1C(=O)C(Cc2ccccc2)(c2ccccc2)C(=O)N1c1ccccc1` (stereo not given) stands 52%.
Same read-out and setting: next, `CCC(O)C(O)(c1ccccc1)c1nc2ccccc2s1` (stereo not given): -12%; `c1ccc(-n2ncc3ccc4cccn4c32)cc1`: 16%; `O=C(c1ccc([N+](=O)[O-])cc1)C(Br)C(Br)c1ccnc2ccccc12` (stereo not given): 86% (active).
On the same count and under the same terms, next, `[Cl][Sn]1([Cl])[CH2]CC[CH2][Sn]([Cl])([Cl])[CH2]CC[CH2][Sn]([Cl])([Cl])[CH2]CC[CH2][Sn]([Cl])([Cl])[CH2]CC[CH2]1`: 66%; `Nc1ccc(O)c(=O)cc1`: 4%.
As for `CC(C)c1cc(C(=O)[O-])c(O)c(C(C)C)c1.CC(C)c1cc(C(=O)[O-])c(O)c(C(C)C)c1.CC(C)c1cc(C(=O)[O-])c(O)c(C(C)C)c1.CC(C)c1cc(C(=O)[O-])c(O)c(C(C)C)c1.CC(C)c1cc(C(=O)[O-])c(O)c(C(C)C)c1.CC(C)c1cc(C(=O)[O-])c(O)c(C(C)C)c1.[Cu+2].[Mn+2].[Mn+2]`, the growth inhibition was 66%.
Consider `CC1=C(C(=O)Nc2cccc(C(F)(F)F)c2)C(c2ccccc2F)C(C(=O)Nc2cccc(C(F)(F)F)c2)=C(C)N1`, for which the growth inhibition was 37%.
Same read-out and setting: under `O=C(c1ccccc1)C(C(=O)c1ccccc1)c1ccc2ccccc2n1` stands -4%; under `NC(=S)N1N=C2c3ccccc3CC[C@H]2[C@@H]1c1cccs1`, 70% (active).
On the same count and under the same terms, under `O=CC(O)CN1CCCC1` (stereo not given) stands 25%; under `CCCCCN(CCCCC)CC(C)(C)C(O)c1ccc(OC)c2ccccc12` (stereo not given), 64%.
For `CSC(=S)n1nc(-c2cccs2)c(N=Nc2ccccc2)c1C(F)(F)F`, the growth inhibition is 97% (active).
Still for that read-out and setting: under `CC(O)C1CCCC[N+]1(C)C` (stereo not given) stands -8%; under `CCCCCCCCCCCC(=O)N(CCOC(=O)c1ccco1)CCOC(=O)c1ccco1`, 96% (active); under `CCOC(=O)NC(=S)Nc1ccsc1`, 3%.
Same read-out and setting: under `O=C(O)c1ccc(C(O)(c2ccccc2)c2ccccc2)cc1` stands 97% (active); under `N#CSCCSCc1ccc(Cl)cc1`, 99% (active).
On the same count and under the same terms, under `CN(/N=C\c1ccc(Cl)cc1)C(c1ccc(Cl)cc1)N(C)/N=C/c1ccc(Cl)cc1` (stereo not given) stands 66%; under `CC(C)(C)[Si](C)(C)OCC1OC(n2cc(I)c(N)nc2=O)C(O[Si](C)(C)C(C)(C)C)C1O[Si](C)(C)C(C)(C)C` (stereo not given), 99% (active); under `O=C1C(=O)c2cc(Br)cc([N+](=O)[O-])c2-c2ccc(Br)cc21`, 94% (active).
In the case of `C(=NCCc1ccccc1)c1ccccc1B1OB(c2ccccc2C=NCCc2ccccc2)OB(c2ccccc2C=NCCc2ccccc2)O1`, the growth inhibition was 99% (active).
For the compound `O=[N+]([O-])c1ccc(-c2ccccc2Cl)c([N+](=O)[O-])c1`, the growth inhibition is 93% (active).
Still for that read-out and setting: under `CC12CCC(=O)C=C1CCC1C2CCC2(C)C(c3cnc[nH]3)CCC12` (stereo not given) stands 70% (active); under `COc1cccc(C2CC(C)(O)Oc3cc4c(cc32)OCO4)c1` (stereo not given), 57%; under `N/C(=N\N=C\c1cc(I)cc(I)c1O)NO`, 99% (active).
The same measure, in the same setting: under `Cc1ccc2nn(-c3ccc(O)cc3)nc2c1` stands 69%.
Same read-out and setting: next, `COC(=O)C1=C(NC(=O)Nc2ccc(Cl)cc2)OC(C)(C)C1c1ccc(Cl)cc1` (stereo not given): 89% (active); `CCCC/C=C\CCCCCCCCCC1=C(O)C(=O)C=C(OC)C1=O`: 86% (active).
For the compound `Cc1nn(C(=O)c2ccccc2O)c2c1C(c1ccco1)SC(N)=N2` (stereo not given), the growth inhibition is 86% (active).
Consider `CC1=C(CO)C(=O)O[C@@H]([C@@H](C)[C@H]2CC[C@H]3[C@@H]4C[C@@H](O)C5=CC=CC(=O)[C@]5(C)[C@H]4CC[C@]23C)C1`, for which the growth inhibition was 40%.
Turning to `O=C(CNC(=O)Nc1ccc(NC(=O)NCC(=O)Nc2ccc(C3=NCCN3)cc2)cc1)Nc1ccc(C2=NCCN2)cc1`, the growth inhibition is -5%.
